A selection: hits, their analogues and other compounds. The true share with any hit is near 27%.
CYP2C9 activ – human CYP2C9 activators, primary screen, biochemical, luminescence; activation factor at 5 µM; 96,000 tested, 1.4% active; Cytochrome P450 2C9 (Homo sapiens), P11712; recombinant CYP2C9, luciferin-H conversion; active compounds read high; factor 1 = untreated enzyme, 0 = blocked;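 active = activation factor of 2 or more for CYP2C9 at a 5 µM dose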
Target sequence (P11712 whole entry, looked up): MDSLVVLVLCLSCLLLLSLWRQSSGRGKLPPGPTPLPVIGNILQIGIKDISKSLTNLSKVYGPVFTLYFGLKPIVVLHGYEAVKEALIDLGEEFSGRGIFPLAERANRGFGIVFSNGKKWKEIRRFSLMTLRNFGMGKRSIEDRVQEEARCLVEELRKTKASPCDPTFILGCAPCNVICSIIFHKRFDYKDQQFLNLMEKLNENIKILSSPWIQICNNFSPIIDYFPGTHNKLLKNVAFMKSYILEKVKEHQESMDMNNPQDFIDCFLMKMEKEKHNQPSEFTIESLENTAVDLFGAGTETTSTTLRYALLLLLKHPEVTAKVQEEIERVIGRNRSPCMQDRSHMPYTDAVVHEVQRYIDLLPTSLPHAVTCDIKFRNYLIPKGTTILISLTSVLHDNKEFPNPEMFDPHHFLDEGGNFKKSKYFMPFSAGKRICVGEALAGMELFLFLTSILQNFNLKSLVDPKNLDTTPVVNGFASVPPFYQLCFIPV
CYP2C19 activ – human CYP2C19 activators, primary screen, biochemical, luminescence; activation factor at 5 µM; AID 1025, 2008; 96,000 tested, under 10 active; recombinant CYP2C19, luciferin-H EGE luminescence; active compounds read high; 0 = fully inhibited enzyme, 1 = untreated enzyme;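 active = activation factor of at least 2 at 5 µM in the primary screen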
Cav32 inh – Cav3.2 calcium influx blockers – cell-based, Fluo-4 calcium fluorescence, FDSS, MLSMR library, primary screen. AID 449739, 2010. Voltage-dependent T-type calcium channel subunit alpha-1H (Homo sapiens), O95180. B-score at 10 µM. Cav3.2-expressing cells; active compounds read low. 100,000 tested, 4% active;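 active = single-dose well whose peak fluorescence ratio is a statistical outlier from its plate by either plate-standardised score or position-corrected B-score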
Pyk2 oligo antag – antagonists of Pyk2 self-association, primary screen, Q293 cells, FERM NanoBiT luminescence, HTS; Protein-tyrosine kinase 2-beta (Homo sapiens), Q14289; active compounds read low; z-score (the deposit names both 25 µM and 10 µM); 99,000 tested, 0.83% active;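 active = Z-score of -3 or lower, scaled per plate to the spread of control and sample wells; inactive = z-score above -3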;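 note: negative z-score means lost luminescence so less FERM oligomerization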
CYP2C19 inhib – blockers of cytochrome P450 2C19 activity – biochemical, luminescence, ADME assay, primary screen. P33261. CYP2C19 Supersomes, luciferin-H EGE luminescence, 30 min. inhibition, % at 5 µM. 96,000 tested, 21% active. AID 778, 2007;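 active = CYP2C19 inhibition above a set limit at 5 µM in the primary screen, cut at about 50% in these data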
CYP2C9 inhib – blockers of cytochrome P450 2C9 activity – biochemical, luminescence, ADME assay, primary screen | CYP2C9 Supersomes, luciferin-H conversion | inhibition, % at 5 µM | 96,000 tested, 20% active | AID 777, 2007;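 active = blocking of liver enzyme CYP2C9 beyond about 50% at 5 µM, limit read from the data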
Each line names hits and unclear results; the compound was inactive in the other large screens.

Nc1nc(N2CCOCC2)nc(N(c2ccccc2)c2ccccc2)n1	none (no result: Pyk2 oligo antag)
Nc1cccc(S(=O)(=O)c2cccc(N)c2)c1	CYP2C9 activ 3
C=CCn1c(-c2cccs2)nc2nc3ccccc3nc21	none
COc1ccc(C(=O)NC(=S)NC(C)(C)C)cc1Br	none
CCOC(=O)c1c(N)sc(C(=O)N(C)C)c1C	none
COc1ccc(Cn2nnnc2C(c2ccccn2)N2CCN(c3cc(Cl)ccc3C)CC2)cc1 (stereo unspecified)	CYP2C19 inhib 97.9, CYP2C9 inhib 87.7
COc1ccc(NS(=O)(=O)c2ccc(NS(=O)(=O)c3ccc(SC)cc3)cc2)c(OC)c1	Cav32 inh -4.9, CYP2C9 inhib 83
CCC(C)n1c(-c2cccs2)nc2nc3ccccc3nc21 (stereo unspecified)	CYP2C9 inhib 60
O=C(CSc1ncn(-c2ccccc2)n1)Nc1nccs1	CYP2C19 inhib 55.8
COC(=O)c1c(-c2cccc(C)c2)csc1N	none
O=C(C1CCN(S(=O)(=O)c2cccc3cccnc23)CC1)N1CCN(c2ccccc2)CC1	none (no result: Pyk2 oligo antag)
COc1cc2c(cc1OC)-c1nc3ccccc3c(=O)n1C(C)(C)C2	CYP2C9 inhib 56
O=C(Nc1cccnc1)C1CCCN1S(=O)(=O)c1ccc(Cl)c(Cl)c1 (stereo unspecified)	CYP2C9 inhib 69
CCN1C(=O)c2cccc3c(S(=O)(=O)NCCc4c[nH]c5ccccc45)ccc1c23	CYP2C19 inhib 63, CYP2C9 inhib 84
O=C(Nc1ccc2c(c1)OCO2)c1cccc(Cl)c1	CYP2C19 inhib 70
Cc1cc2ncn(C(=O)N3CCC(C)CC3)c2cc1C	Cav32 inh -6.47 (no result: CYP2C9 activ, CYP2C19 activ, CYP2C19 inhib, CYP2C9 inhib)
CCCOc1ccc(OCCNC2CCCC2)cc1	none
Cc1c(C(=O)N2CCc3ccccc3C2)sc2nc(-c3ccccc3)cn12	CYP2C19 inhib 58.8, CYP2C9 inhib 53.0
COc1cccc(S(=O)(=O)Nc2cccnc2)c1	none
O=C1CC(c2ccc(S(=O)(=O)Nc3cc(C(F)(F)F)cc(C(F)(F)F)c3)cc2)CN1 (stereo unspecified)	CYP2C9 inhib 79
CCOc1ccc(C(C)NC(=O)Nc2ccccc2C(=O)OC)cc1 (stereo unspecified)	CYP2C19 inhib 70
Cn1c(O)c(C2=c3ccccc3=NC2=O)sc1=Nc1ccc(Cl)cc1	none (no result: CYP2C9 activ, CYP2C19 activ, CYP2C19 inhib, CYP2C9 inhib)
O=C(CNS(=O)(=O)c1cccc2nonc12)NCc1ccc(F)cc1	CYP2C19 inhib 53
CCN(CC)C(=O)CSc1nc2ccccc2c(=O)n1-c1cccc(OC)c1	CYP2C9 inhib 71.4
CC(C)OC(=O)CSc1nnc(SCc2cccc3ccccc23)s1	CYP2C19 inhib 70.7
Cc1c(N/C(=N/S(=O)(=O)c2ccccc2)c2ccc(Cl)cc2)c(=O)n(-c2ccccc2)n1C	none (no result: CYP2C9 activ, CYP2C19 activ, Cav32 inh, CYP2C19 inhib, CYP2C9 inhib)
Cc1cc(=O)n(CC(C)O)c(O)c1C#N (stereo unspecified)	none (no result: CYP2C9 activ, CYP2C19 activ, CYP2C19 inhib, CYP2C9 inhib)
CCSc1ncc(Cl)c(C(=O)N(Cc2ccc(N(C)C)cc2)C2CCS(=O)(=O)C2)n1 (stereo unspecified)	Cav32 inh 3.5
Cc1ccnc(N2CCC(C(=O)NCc3ccc4c(c3)OCO4)CC2)n1	CYP2C9 inhib 66
Cc1noc(C)c1CSc1nc2ccccc2s1	CYP2C19 inhib 94
CCN(CC)S(=O)(=O)c1ccc(C(=O)OCn2nnc3ccccc3c2=O)cc1	CYP2C9 inhib 77.5
CCC(Oc1ccccc1)C(=O)Nc1nc2ccccc2[nH]1 (stereo unspecified)	CYP2C9 inhib 52.0
CCNc1nc(NCC)nc(C(=O)OCCO)n1	none (no result: Pyk2 oligo antag)
Cc1ccc2c(c1)N(CC(=O)Nc1ccc3c(c1)OCCO3)C(=O)CO2	none
CN1CCCC1c1cccnc1 (stereo unspecified)	none (no result: CYP2C9 activ, CYP2C19 activ, Pyk2 oligo antag, CYP2C19 inhib, CYP2C9 inhib)
COc1ccc(NC(=O)CC2C(=O)N(c3ccc(OC)cc3)C(=O)N2CCc2cccs2)cc1 (stereo unspecified)	none (no result: CYP2C9 activ, CYP2C19 activ, Cav32 inh, CYP2C19 inhib, CYP2C9 inhib)
CC(C)CCNc1nnnc2c1sc1nc(N3CCOCC3)c3c(c12)CC(C)(C)SC3	Cav32 inh -4.8, CYP2C9 inhib 85
CCN(CCNC(=O)C1CCN(c2nnc(-n3cccc3)s2)CC1)c1ccccc1	CYP2C19 inhib 82.9, CYP2C9 inhib 87.2 (no result: Cav32 inh, Pyk2 oligo antag)
Cc1ccc(S(=O)(=O)n2ccc(-c3ccc(OCc4c(F)cccc4Cl)cc3)n2)cc1	none (no result: CYP2C9 activ, CYP2C19 activ, CYP2C19 inhib, CYP2C9 inhib)
COc1cccc(NC(=O)CCN2CCC(C(N)=O)CC2)c1	none
CCn1nc(C)cc1-c1n[nH]c(=S)n1N	none
O=C(COc1ccc2ccccc2c1)Nc1ccc(Cc2ccncc2)cc1	CYP2C19 inhib 90, CYP2C9 inhib 95
Cc1ccc(S(=O)(=O)Cc2ccc(C(=O)O)o2)cc1	none
COCCCNC(=O)c1cn(Cc2c(F)cccc2Cl)nn1	none
CCCCN(CC)S(=O)(=O)N1CCC(C(=O)NCc2ccc(F)cc2)CC1	CYP2C19 inhib 58
CCN(CC)S(=O)(=O)c1cc(C(=O)Oc2cccc(-c3cnc4ccccc4n3)c2)ccc1Br	CYP2C19 inhib 64
NC(=O)C[C@@H]1N[C@]2(C(=O)Nc3ccccc32)[C@@H]2C(=O)N(C3CCCCC3)C(=O)[C@H]12	none
COc1ccc(-n2nnc3c(=O)n(Cc4ccccc4C)cnc32)cc1	none
COC(=O)C1=C(C)N=C2SCCC(=O)N2C1c1cc(Br)ccc1OC (stereo unspecified)	none
COc1ccccc1C1CN=NC12CCCc1ccccc1C2=O (stereo unspecified)	Cav32 inh -4.7, CYP2C19 inhib 71, CYP2C9 inhib 51
O=C(Nc1ccc(-c2nnc(-c3ccccc3)o2)cc1)C(F)(F)F	none (no result: Cav32 inh)
COC(=O)N1[C@H](C)C=C[C@]1(Cc1ccccc1)C(=O)NCCCNc1ncc(C(F)(F)F)cc1Cl	none (no result: CYP2C9 activ, CYP2C19 activ, Pyk2 oligo antag, CYP2C19 inhib, CYP2C9 inhib)
Cc1cc([N+](=O)[O-])c2[nH]c(C(=O)N/N=C/c3ccccc3C(=O)O)c(-c3ccccc3)c2c1	Pyk2 oligo antag -3.03 (no result: Cav32 inh)
COc1ccc(OC)c(NC(=O)C2CC(=O)N(c3ccccc3)C2)c1 (stereo unspecified)	none
FC(F)(F)c1cnc(Sc2nnc(-c3cccs3)n2CC2CCCO2)c(Cl)c1 (stereo unspecified)	CYP2C19 inhib 89
NC(=O)C1(N2CCCCC2)CCN(C(=O)CSc2nc3ccccc3s2)CC1	CYP2C19 inhib 78.1, CYP2C9 inhib 79.1 (no result: Cav32 inh)
CCSc1cnc(-c2ccccc2)n1CC	none
C=C1/C(=C\C=C2/CCC[C@]3(C)[C@@H]([C@H](C)/C=C/[C@@H](O)C4CC4)CC[C@@H]23)C[C@@H](O)C[C@@H]1O	none (no result: CYP2C9 activ, CYP2C19 activ, Pyk2 oligo antag, CYP2C19 inhib, CYP2C9 inhib)
COc1cccc(CNC(=O)Cn2c(=O)oc3ccccc32)c1OC	CYP2C19 inhib 65.6 (no result: Pyk2 oligo antag)
O=C(CN(Cc1ccc2c(c1)OCO2)C(=O)CSc1nc2ccccc2o1)NC1CCCCC1	Cav32 inh -3.9, CYP2C19 inhib 98, CYP2C9 inhib 96
CCOC(=O)c1c(NC(=O)OC)sc(C(=O)N(C)C)c1C	CYP2C9 inhib 54
Cc1cc(NCCCN)nc(-c2ccccc2O)n1	none
CCn1c(CCn2c3ccccc3c3ccccc32)n[nH]c1=S	none (no result: CYP2C9 activ, CYP2C19 activ, Cav32 inh, CYP2C19 inhib, CYP2C9 inhib)
